Experiment [1] can be described thus: qHTS assay to identify small molecule agonists of the sonic hedgehog signaling (Shh) pathway (AID 1259368; calls by dose curve;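 also: NIH/3T3-derived 3T3Gli1-Luc cells carrying a stable Gli1-driven firefly luciferase reporter; series mostly up to about 92 µM; nearly all actives have a fitted effect of over 15% in size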). The essentials: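 Read-out: firefly luciferase luminescence from a Gli1 response element reporter stably integrated in NIH/3T3-derived 3T3Gli1-Luc cells, measured 30 min at room temperature after reagent addition. Compound exposure lasted 24 hr at 37 C, 5% CO2.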
A general note: qHTS replaces the single test concentration by a dilution series.

Experiment [2] addresses Estrogen receptor beta (Homo sapiens) (UniProt Q92731). The experiment is described as follows: qHTS assay to identify small molecule agonists of the estrogen receptor beta (ER-beta) signaling pathway (AID 1259377; active = well fitted activation curve with a large enough effect in the signal ratio in the repeat runs, not every such curve was filed as active; the % refers to the signal ratio; also: potency is read from the fitted curve at half-maximal effect). Summed up:
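In HEK293T cells bearing a UAS-beta-lactamase reporter under ER-beta control, DMSO-delivered compounds were incubated for 16 hr at 37C. Activity was detected as fluorescence 2 hours after LiveBLAzer B/G FRET substrate addition.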

For experiment [3] the target is unchanged. The experiment is described as follows: qHTS assay to identify small molecule antagonists of the estrogen receptor beta (ER-beta) signaling pathway (AID 1259378; active = well fitted inhibition curve with a large enough effect in the signal ratio in the repeat runs, not every such curve was filed as active; the % refers to the signal ratio; also: potency is read from the fitted curve at half-maximal effect). Summed up: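 ER-beta-UAS-bla HEK293T cells in 2% charcoal-stripped FBS medium treated with compound plus 1nM final 17-beta-estradiol for 16 hr at 37C. Beta-lactamase reporter read by FRET substrate fluorescence after 2 hours at room temperature.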

Experiment [4] is described as follows: qHTS assay to identify small molecule agonists of the androgen receptor (AR) signaling pathway in the presence of an antagonist - cell viability counter screen (AID 1259379). Also: nearly all actives have a fitted effect of over 25% in size. Also: potency is read from the fitted curve at half-maximal effect. The essentials:
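Viability counter screen: CellTiter-Fluor fluorescence, measured in the same wells as the luciferase read-out. MDA-kb2 cells, 3,000/well, with nilutamide at 3.0uM final and compounds at 15 concentrations, 16 hr at 37C, 0% CO2.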

A short description of experiment [5]: qHTS assay to identify small molecule agonists of the estrogen receptor beta (ER-beta) signaling pathway - cell viability counter screen (AID 1259380). Also: nearly all actives have a fitted effect of over 30% in size. Also: potency is read from the fitted curve at half-maximal effect. The essentials: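 Luminescence read-out (CellTiter-Glo, 30 min, room temp) taken in the same wells as the beta-lactamase reporter assay; ER-beta-UAS-bla HEK293T cells exposed to DMSO-dissolved compounds for 16 hr at 37C in 2% charcoal-stripped FBS medium.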

Experiment [6] is described as follows: qHTS assay to identify small molecule antagonists of the estrogen receptor beta (ER-beta) signaling pathway - cell viability counter screen (AID 1259382). Also: nearly all actives have a fitted effect of over 55% in size. Also: potency is read from the fitted curve at half-maximal effect. Summed up: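 Luminescent ATP read-out (CellTiter-Glo, 30 min, RT) taken in the same wells as the bla reporter assay. HEK293T ER-beta-UAS-bla cells in 2% charcoal-stripped FBS were exposed to compounds with 1nM E2 for 16 hr at 37C.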

For experiment [7], the target named is Estrogen receptor (Homo sapiens) (UniProt P03372). The experiment can be described thus: qHTS assay to identify small molecule agonists of the estrogen receptor alpha (ER-alpha) signaling pathway in the presence of an antagonist (AID 1259383; calls by dose curve; also: nearly all actives have a fitted effect of over 15% in size; also: potency is read from the fitted curve at half-maximal effect; as to activation: top concentration of the series differs between compounds). Summed up: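 Luciferase luminescence (ONE-Glo, 30min at room temperature) measured in VM7Luc4E2 cells after 22hr compound exposure at 15 concentrations, with 10.0nM ICI-182,780 final present; cells express endogenous ER-alpha and carry four EREs upstream of luciferase.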
Chain of Estrogen receptor (Homo sapiens) (P03372 whole entry, looked up): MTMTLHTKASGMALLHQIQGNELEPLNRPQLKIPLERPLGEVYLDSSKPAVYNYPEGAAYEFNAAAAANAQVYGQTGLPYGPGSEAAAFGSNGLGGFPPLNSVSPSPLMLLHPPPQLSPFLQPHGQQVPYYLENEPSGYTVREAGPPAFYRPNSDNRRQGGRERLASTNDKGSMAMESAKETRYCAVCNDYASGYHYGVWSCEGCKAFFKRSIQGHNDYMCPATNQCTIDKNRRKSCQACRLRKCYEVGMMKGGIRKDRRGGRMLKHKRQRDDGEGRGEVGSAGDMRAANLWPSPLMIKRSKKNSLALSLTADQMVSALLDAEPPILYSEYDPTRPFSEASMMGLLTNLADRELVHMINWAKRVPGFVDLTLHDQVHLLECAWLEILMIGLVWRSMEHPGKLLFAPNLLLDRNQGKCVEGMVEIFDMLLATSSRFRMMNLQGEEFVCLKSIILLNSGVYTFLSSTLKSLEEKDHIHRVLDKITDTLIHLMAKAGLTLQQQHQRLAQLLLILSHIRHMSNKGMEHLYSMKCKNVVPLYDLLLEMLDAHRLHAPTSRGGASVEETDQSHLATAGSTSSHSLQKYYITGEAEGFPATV

Experiment [8] is described as follows: qHTS assay to identify small molecule agonists or antagonists of the thyroid stimulating hormone receptor (TSHR) signaling pathway - wild type cell line counter screen (AID 1259384; calls by dose curve). Summed up:
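Wild-type Hek293 cells, 800/well, 18 h at 37C, then compound with Ro20-1724 for 30 min RT. cAMP by HTRF (cAMP-d2/anti-cAMP cryptate), 1 h RT, fluorescence read. 15 concentrations, triplicates.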

Experiment [9] has as its target Androgen receptor (Homo sapiens) (UniProt P10275). The experiment is described as follows: qHTS assay to identify small molecule agonists of the androgen receptor (AR) signaling pathway in the presence of an antagonist (AID 1259381; calls by dose curve; also: nearly all actives have a fitted effect of over 15% in size). The essentials:
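Luciferase read-out (ONE-Glo, 30min room temperature) in MDA-kb2 MMTV-reporter cells; agonist mode run in presence of AR antagonist nilutamide, 3.0uM final. Compounds tested as 15-point series, 16hr exposure at 37C, 0% CO2.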

A short description of experiment [10]: qHTS assay to identify small molecule antagonists of the sonic hedgehog signaling (Shh) pathway (AID 1259369; calls by dose curve; also: nearly all actives have a fitted effect of over 45% in size). The essentials:
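Luminescence readout: firefly Luc under Gli1 response element in 3T3Gli1-Luc cells (NIH/3T3 clone). Antagonist mode, stimulation by conditioned medium; compound exposure 24hr at 37 C, 5% CO2.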

Consider 28 molecules from PubChem BioAssay (Tox21).

Several values for one entry are separate records, joined by “and”; a condition that tells them apart may be missing. Equal entries are not always repeated. Values without a mark were called inactive. Inconclusive results are not listed. Activity calls are given as the source filed them. Unless noted, calls follow the shape of the dose curve; as a rule, active = well fitted curve in the direction sought with a large enough effect in the repeat runs; inconclusive = weak or mixed curves; inactive = no such curve, though single readings can be large; an effect the other way counts as inactive or inconclusive.

Chain of Estrogen receptor beta (Homo sapiens) (Q92731 whole entry, looked up): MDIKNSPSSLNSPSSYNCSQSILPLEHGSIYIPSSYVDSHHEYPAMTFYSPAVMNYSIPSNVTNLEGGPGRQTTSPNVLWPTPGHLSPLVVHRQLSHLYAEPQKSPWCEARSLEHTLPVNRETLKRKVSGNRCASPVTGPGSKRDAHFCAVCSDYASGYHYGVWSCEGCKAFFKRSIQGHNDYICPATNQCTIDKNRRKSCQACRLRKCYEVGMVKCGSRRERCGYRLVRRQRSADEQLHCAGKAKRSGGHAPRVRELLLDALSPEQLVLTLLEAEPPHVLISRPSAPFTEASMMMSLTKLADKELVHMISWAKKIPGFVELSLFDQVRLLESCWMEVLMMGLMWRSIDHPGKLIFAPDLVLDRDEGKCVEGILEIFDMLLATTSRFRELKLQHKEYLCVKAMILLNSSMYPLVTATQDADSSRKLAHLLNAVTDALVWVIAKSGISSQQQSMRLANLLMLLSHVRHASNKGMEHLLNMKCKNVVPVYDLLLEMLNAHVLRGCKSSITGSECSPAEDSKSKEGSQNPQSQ
Chain of Androgen receptor (Homo sapiens) (P10275 whole entry, looked up): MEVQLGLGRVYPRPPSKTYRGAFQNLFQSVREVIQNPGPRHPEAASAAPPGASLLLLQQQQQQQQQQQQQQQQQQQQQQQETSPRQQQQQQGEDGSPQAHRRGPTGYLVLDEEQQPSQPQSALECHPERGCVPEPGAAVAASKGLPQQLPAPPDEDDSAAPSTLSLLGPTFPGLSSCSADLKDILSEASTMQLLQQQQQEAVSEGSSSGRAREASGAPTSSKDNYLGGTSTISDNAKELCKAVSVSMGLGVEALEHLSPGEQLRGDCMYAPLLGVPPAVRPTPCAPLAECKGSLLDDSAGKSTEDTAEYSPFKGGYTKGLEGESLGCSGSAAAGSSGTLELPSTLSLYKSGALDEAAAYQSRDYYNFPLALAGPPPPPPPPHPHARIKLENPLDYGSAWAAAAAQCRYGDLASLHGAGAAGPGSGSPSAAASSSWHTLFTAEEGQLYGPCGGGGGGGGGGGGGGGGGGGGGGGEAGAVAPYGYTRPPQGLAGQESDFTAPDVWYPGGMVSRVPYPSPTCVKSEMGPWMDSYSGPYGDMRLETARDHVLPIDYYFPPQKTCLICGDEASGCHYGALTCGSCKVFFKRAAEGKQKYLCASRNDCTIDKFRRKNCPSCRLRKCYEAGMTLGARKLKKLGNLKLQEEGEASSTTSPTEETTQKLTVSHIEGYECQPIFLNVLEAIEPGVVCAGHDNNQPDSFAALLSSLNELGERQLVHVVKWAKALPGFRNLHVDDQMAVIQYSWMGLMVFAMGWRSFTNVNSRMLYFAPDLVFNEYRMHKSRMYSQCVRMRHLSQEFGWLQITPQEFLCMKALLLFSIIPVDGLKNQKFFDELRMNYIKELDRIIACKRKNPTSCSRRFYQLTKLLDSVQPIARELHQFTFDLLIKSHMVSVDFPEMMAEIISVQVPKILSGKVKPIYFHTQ

Take `CN(C)CCN1C(=O)c2ccccc2N(C)c2ccccc21`: the Potency result in [1], in [2], in experiment [3], in [4], in experiment [5] and in experiment [6] was “inactive” throughout. The Potency entry in experiment [7] is “inactive”. Also, in experiment [8], the molecule was called inactive.

On to `C/C=C(/C(=C/C)c1ccc(O)cc1)c1ccc(O)cc1`, for which the Potency result in [1], in experiment [4], in experiment [5] and in [6] was “inactive” in each case. Also, the Potency in experiment [2] was 1.9 nM (active). The call in experiment [8] was inactive.

Consider `Oc1cc2c(cc1O)[C@H]1c3ccc(O)c(O)c3OC[C@@]1(O)C2`, for which the Potency entry in experiment [1], in experiment [2], in [5], in experiment [6] and in experiment [7] was “inactive” each time. Further, the Potency in [4] is 61.9 µM (active).

Take `CCCCN(CCN(CCCC)C(=O)N1CCOCC1)C(=O)N1CCOCC1`: the Potency result in experiment [1], in experiment [2], in [4], in experiment [5], in experiment [9] and in experiment [6] was “inactive” throughout. Besides, the Potency result in experiment [7] is “inactive”. Besides, the outcome in experiment [8] was inactive.

On to `CCOC(=O)C1=C(C)NC(C)=C(C(=O)OC)C1c1cccc(Cl)c1Cl` (configuration not stated), for which the Potency entry in [1], in [2], in experiment [4], in experiment [6] and in [7] was “inactive” each time. The result in experiment [8] was inactive.

Turning to `CC(C)=CC(=O)C=C(C)C`, the Potency result in [1], in [2], in [4], in experiment [5], in experiment [6] and in experiment [7] was “inactive” each time. The molecule was called inactive in experiment [8].

`O=C1C(=O)c2ccccc2C(O)=C1C1CCC(c2ccc(Cl)cc2)CC1` (configuration not stated): the Potency entry in [1], in experiment [2] and in experiment [7] was “inactive” throughout. In addition, the Potency in [4] is 23.7 µM (active); in experiment [5], 2.66 µM (active).

Take `Cc1ccccc1S`: the Potency entry in experiment [1], in [2], in [4], in experiment [5], in experiment [6] and in [7] was “inactive” each time. The molecule was classed as inactive in experiment [8].

As to `C=CC(=O)[O-].C=CC(=O)[O-].[Zn+2]`, the Potency entry in [1], in experiment [2], in experiment [4], in experiment [5], in experiment [6] and in experiment [7] was “inactive” in each case. Also, in experiment [8], the call was inactive.

With `CC(C)Nc1cccnc1N1CCN(C(=O)c2cc3cc(NS(C)(=O)=O)ccc3[nH]2)CC1`, the Potency entry in experiment [1], in experiment [2], in experiment [3] and in experiment [4] was “inactive” in each case. The Potency in [5] is 26.6 µM (active). In experiment [8], the molecule was called inactive.

As for `CC(CCC(=O)O)C(=O)O` (configuration not stated), the Potency result in experiment [1], in experiment [2], in experiment [3], in experiment [4], in experiment [5] and in [6] was “inactive” throughout. Also, in experiment [8], the molecule was classed as inactive.

For the molecule `CCOC(=O)c1ccc(C#Cc2ccc3c(c2)C(C)(C)CCS3)nc1`, the Potency entry in experiment [1], in experiment [2], in experiment [3], in experiment [4], in [5] and in experiment [6] was “inactive” each time. Besides, the call in experiment [8] was inactive.

Take `CC1CC(OC(=O)C(O)c2ccccc2)CC(C)(C)N1C` (configuration not stated): the Potency result in experiment [1], in experiment [2], in experiment [4], in [5] and in experiment [6] was “inactive” throughout. Also, the outcome in [8] was inactive.

Take `Cc1c(C)c2c(c(C)c1OC(=O)CCC(=O)OCCO)CC[C@@](C)(CCC[C@H](C)CCC[C@H](C)CCCC(C)C)O2`: the Potency entry in experiment [1], in [2] and in [4] was “inactive” throughout. Besides, the Potency in experiment [3] was 13.3 µM (active). In addition, in [8], the result was inactive.

Turning to `CC(O)c1ccccc1` (configuration not stated), the Potency entry in [1], in experiment [2], in experiment [3], in experiment [4], in experiment [5] and in [6] was “inactive” each time. Besides, the Potency entry in experiment [7] was “inactive”. For the same molecule, the molecule was called inactive in [8].

As for `C[C@]12CC[C@@H]3c4ccc(O)cc4CC[C@H]3[C@@H]1CC[C@@H]2OC(=O)CCC1CCCC1`, the Potency result in [1], in experiment [4] and in [6] was “inactive” each time. In addition, the Potency in [2] is 2.2 nM (active) and 2.7 nM (active); in [5], 61.1 µM (active) and 29.8 µM (active); in experiment [7], 4.9 nM (active) and 4.2 nM (active). Moreover, in experiment [8], the molecule was called inactive.

For the molecule `O=c1[nH]ncc2ccccc12`, the Potency result in experiment [1], in experiment [2], in experiment [4], in experiment [5], in [6] and in [7] was “inactive” each time. In addition, in [8], the result was inactive.

In the case of `CC(=O)[C@H]1[C@H](C#N)C[C@H]2[C@@H]3CC=C4C[C@@H](O)CC[C@]4(C)[C@H]3CC[C@@]21C`, the Potency entry in [1], in experiment [2], in experiment [4] and in [7] was “inactive” in each case. In addition, the Potency in experiment [5] was 29.5 µM (active).

For the molecule `COC(=O)C1=C(C)NC(C)=C(C(=O)O[C@@H]2CCCN(Cc3ccccc3)C2)[C@@H]1c1cccc([N+](=O)[O-])c1`, the Potency entry in experiment [1], in [2], in experiment [4], in experiment [5], in [6] and in [7] was “inactive” each time. Moreover, the molecule was classed as inactive in [8].

Regarding `c1ccc(C[n+]2cccc3ccccc32)cc1`, the Potency result in experiment [1], in experiment [2], in experiment [5], in experiment [6] and in experiment [7] was “inactive” throughout. Also, in experiment [4], the Potency was 48.6 µM (active). Further, the molecule was classed as inactive in experiment [8].

On to `CC1CC(C)C(=O)C1=O` (configuration not stated), for which the Potency entry in experiment [1], in [2], in experiment [4], in experiment [5] and in experiment [6] was “inactive” each time. The molecule was classed as inactive in experiment [8].

As for `c1ccc2c(c1)CCc1ccccc1N2`, the Potency entry in [1], in experiment [2], in experiment [3], in experiment [4], in [5] and in experiment [6] was “inactive” throughout. For the same molecule, the result in experiment [8] was inactive.

Take `CC(=O)N/N=C/c1ccc([N+](=O)[O-])o1`: the Potency result in experiment [1], in [3], in experiment [4], in [5], in [6] and in experiment [7] was “inactive” throughout. Further, in experiment [8], the call was inactive.

On to `OCCN1CCN(CCCN2c3ccccc3Sc3ccc(Cl)cc32)CC1`, for which the Potency result in [1] and in experiment [7] was “inactive” in each case. In addition, the values for the Potency in [5] and in [6] were 23.7 µM (active) and 13.3 µM (active), respectively. In addition, the molecule was called inactive in experiment [8].

Regarding `O=C1c2ccccc2C(=O)C1(O)O`, the Potency entry in experiment [3], in experiment [4], in experiment [6] and in experiment [7] was “inactive” each time. For the same molecule, the molecule was classed as inactive in experiment [8].

As for `CCCCCCNC(=O)n1cc(F)c(=O)[nH]c1=O`, the Potency result in [1], in [3], in experiment [4] and in [6] was “inactive” throughout. For the same molecule, the molecule was classed as inactive in experiment [8].

With `CC(C)(c1ccccc1)c1ccccc1`, the Potency entry in experiment [1], in experiment [4], in [5] and in [6] was “inactive” in each case. Also, the result in experiment [8] was inactive.

On to `CCCCCCCCOc1ccc(C(=O)O)cc1`, for which the Potency entry in experiment [10], in [2], in [4] and in experiment [6] was “inactive” throughout. Besides, the outcome in experiment [8] was inactive.
